# Test results published in PubChem BioAssay (Tox21).
# Unmarked numbers belong to inactive results. Results filed as inconclusive are left out. Where a call stands in place of a potency, no number is given. Calls of active or inactive are those of the source. Unless noted, the call rests on the fitted dose curve.
# Columns and labels:
# [1] = Nuclear factor erythroid 2-related factor 2/antioxidant responsive element (Nrf2/ARE) small molecule agonists: qHTS cell viability counter screen in human keratinocytes (AID 1919968; active means well fitted curve in the direction sought with a large enough effect in the repeat runs; an effect the other way counts as inactive or inconclusive; further: nearly all actives have a fitted effect of over 55% in size)
# Procedure, shortened: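 KeratinoSens cells (HaCaT keratinocytes stably carrying an ARE-luciferase reporter) were seeded at 1,500 cells/well and rested 5 h at 37 C/5% CO2. They were then exposed to compounds in DMSO for 23 h. Viability was read by CellTiter-Fluor fluorescence after 1 h.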
# [2] = Nuclear factor erythroid 2-related factor 2/antioxidant responsive element (Nrf2/ARE) small molecule agonists: luciferase reporter gene qHTS assay in human keratinocytes (AID 1919969); further: nearly all actives have a fitted effect of over 35% in size; further: potency means the concentration at half of the fitted maximal effect
# [3] = target: Gonadotropin-releasing hormone receptor (Homo sapiens) (UniProt P30968); assay: Human gonadotropin-releasing hormone receptor (GnRHR) small molecule agonists, calcium flux assay in GnRHR-HEK293 cells (AID 1920063); further: nearly all actives have a fitted effect of over 35% in size
# Procedure, shortened: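 HEK293 cells stably expressing human GnRHR were plated 18 h at 37 °C, loaded with calcium dye 1 h at 37 °C, then given compound in agonist mode; fluorescence (Ex/Em 480/540) read kinetically for 3 min at 1 s intervals.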
# [4] = target: KiSS-1 receptor (Homo sapiens) (UniProt Q969F8); assay: Human kisspeptin (KISS1R) small molecule agonists, calcium flux assay in KISS1R-HEK293 cells (AID 1920064; active means well fitted curve in the direction sought with a large enough effect in the repeat runs; an effect the other way counts as inactive or inconclusive)
# Procedure, shortened: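 HEK293 cells stably expressing human KISS1R were plated 18 h at 37 °C, loaded with calcium dye for 1 h at 37 °C, then given compound by pin tool. Fluorescence (Ex/Em 480/540) was read kinetically for 3 min.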
# [5] = G protein-coupled receptor (GPCR) small molecule agonists, calcium flux assay: HEK293 wild type cell line counter screen (AID 1920065)
# Procedure, shortened: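 Cells were plated and cultured 18 h at 37 C/5% CO2, then loaded with calcium dye for 1 h at 37 C. Compounds in DMSO were pin-transferred in agonist mode, and fluorescence (Ex/Em 480/540) was read kinetically for 3 min at 1 s intervals.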
# [6] = p53 small molecule agonists, cell-based qHTS assay with human liver microsomes (AID 1963577);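 further: p53 response element beta-lactamase reporter cells with liver microsomes plus NADPH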
# Procedure, shortened: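 With metabolic activation: human liver microsomes (0.5 mg/mL final) plus NADPH (0.5 mg/mL final) added alongside compounds to p53RE-bla cells; 16 h 37 C exposure; beta-lactamase read by LiveBLAzer fluorescence.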
# [7] = p53 small molecule agonists, cell-based qHTS assay with rat liver microsomes (AID 1963578)
# Procedure, shortened: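 Metabolic activation by rat liver microsomes and NADPH, each 0.5 mg/mL final, added right after compounds to p53RE-bla reporter cells (4,000/well, plated 5 h earlier). 16 h at 37 C, then LiveBLAzer substrate for 2 h at room temperature in the dark; fluorescence read-out.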
# [8] = p53 small molecule agonists, cell-based qHTS assay with human liver microsomes: qHTS cell viability counter screen (AID 1963579); further: nearly all actives have a fitted effect of over 45% in size
# Procedure, shortened: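 Metabolic activation used human liver microsomes and NADPH, both 0.5 mg/mL final, over 16 hours at 37 C on p53RE-bla cells (4,000/well). Cytotoxicity measured by CellTiter-Glo luminescence, 30 min at room temperature.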
# [9] = p53 small molecule agonists, cell-based qHTS assay with rat liver microsomes: qHTS cell viability counter screen (AID 1963580); further: nearly all actives have a fitted effect of over 45% in size
# Procedure, shortened: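 HCT-116 p53RE-bla, 4,000 cells/well, 5 h pre-incubation; cpd + rat liver microsomes 0.5 mg/mL + NADPH 0.5 mg/mL (final); 16 h, 37 C; CellTiter-Glo, 30 min RT; luminescence.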
# [10] = p53 small molecule agonists, cell-based qHTS assay: qHTS cell viability counter screen (AID 1963581); further: nearly all actives have a fitted effect of over 45% in size
# Procedure, shortened: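 p53RE-bla HCT-116 cells were exposed to compounds for 16 h at 37 C; after the beta-lactamase FRET read in the same wells, CellTiter-Glo was added and luminescence (intracellular ATP) read after 30 min at room temperature.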
# [11] = p53 small molecule agonists, cell-based qHTS assay (AID 1963582; active means well fitted activation curve with a large enough effect in the signal ratio in the repeat runs, not every such curve was filed as active; the % refers to the signal ratio)
# Procedure, shortened: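 p53RE-bla beta-lactamase reporter cells rested 5 h at 37 C/5% CO2, then received compounds in DMSO by pin transfer and were incubated 16 h at 37 C. LiveBLAzer B/G FRET substrate was loaded for 2 h at room temperature before fluorescence reading.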
# [12] = target: 5-hydroxytryptamine receptor 2A (Homo sapiens) (UniProt P28223); assay: 5-hydroxytryptamine receptor 2A (HTR2A) small molecule agonists, cell-based qHTS assay (AID 1963587); further: nearly all actives have a fitted effect of over 30% in size
# Procedure, shortened: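 Kinetic calcium-flux fluorescence (2 min, 1 sec intervals) after compound addition in agonist mode. HTR2A-CHO cells were cultured 18 h, then dye-loaded 1 h at 37 C.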
# [13] = target: Muscarinic acetylcholine receptor M1 (Homo sapiens) (UniProt P11229); assay: Cholinergic receptor muscarinic 1 (CHRM1) small molecule antagonists, cell-based qHTS assay (AID 1963588); further: nearly all actives have a fitted effect of over 40% in size
# Procedure, shortened: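 CHRM1-CHO calcium-flux assay, antagonist mode. Cells were seeded 18 h, dye-loaded 1 h at 37 C and given compound for 5 min at RT, then acetylcholine was added at 50nM. FDSS fluorescence was read 3 min; 15 concentrations, three runs.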
# [14] = target: Muscarinic acetylcholine receptor M1 (Homo sapiens) (UniProt P11229); assay: Cholinergic receptor muscarinic 1 (CHRM1) small molecule agonists, cell-based qHTS assay (AID 1963589); further: nearly all actives have a fitted effect of over 35% in size
# Procedure, shortened: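 CHO cells stably expressing human CHRM1, seeded 18 h at 37 C/5% CO2, dye-loaded 1 h at 37 C, then given compound in agonist mode; intracellular calcium fluorescence read kinetically at 1 s intervals. Fifteen concentrations, three independent runs.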
# [15] = cAMP Responsive Elements (CRE) small molecule antagonists, cell-based qHTS assay (AID 1963591; active means well fitted inhibition curve with a large enough effect in the signal ratio in the repeat runs, not every such curve was filed as active; the % refers to the signal ratio)
# Procedure, shortened: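 CRE-bla HEK293T cells were plated 18 h at 37 °C/5% CO2, pinned with compound in DMSO, then stimulated with NKH477 at 0.25 uM final for 3 h. LiveBLAzer B/G FRET substrate was added and plates incubated 2 h at room temperature.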
# [16] = target: Beta-2 adrenergic receptor (Homo sapiens) (UniProt P07550); assay: Adrenergic beta2 receptor (ADRB2) small molecule antagonists, cell-based qHTS assay (AID 1963592); further: series mostly up to about 92 µM; nearly all actives have a fitted effect of over 50% in size
# Procedure, shortened: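 Cells (CHO, stable ADRB2 overexpression) incubated 18-20hr at 37C; compounds added from DMSO; agonist mix (1nM isoproterenol, 100uM IBMX, 25uM Ro-20-1724) added; 0.5hr RT; d2-cAMP and anti-cAMP-cryptate added; 1hr RT; 665/615 nm read.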
# [17] = target: Beta-2 adrenergic receptor (Homo sapiens) (UniProt P07550); assay: Adrenergic beta2 receptor (ADRB2) small molecule agonists, cell-based qHTS assay (AID 1963593);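 further: CHO cells stably overexpressing human ADRB2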
# Procedure, shortened: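 CHO cells stably over-expressing ADRB2 were plated overnight at 37C, then dosed with compounds plus a stimulation mix containing 100uM IBMX and 25uM Ro-20-1724 for 0.5hr at room temperature. cAMP was measured by HTRF competition, 1hr.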
# [18] = target: D(2) dopamine receptor (Homo sapiens) (UniProt P14416); assay: Dopamine D2 receptor (DRD2) small molecule antagonists, cell-based qHTS assay (AID 1963595; active means well fitted inhibition curve with a large enough effect in the signal ratio in the repeat runs, with a control signal flat; the % refers to the signal ratio)
# Procedure, shortened: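 DRD2-HEK293; 0.1 mM Ro20-1724; cpd 10 min RT; NKH477 200 nM + quinpirole 12 nM, 30 min RT; HTRF cAMP (cAMP-d2/anti-cAMP cryptate), 665/620 nm ratio after 1 h.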
# [19] = cAMP Responsive Elements (CRE) small molecule agonists, cell-based qHTS assay (AID 1963590)
# Procedure, shortened: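 CRE-bla HEK 293T cells in DMEM with 10% dialyzed FBS, NEAA, pyruvate and 25 mM HEPES were plated 18 h at 37 C/5% CO2, then exposed to compounds in DMSO for 3 h before LiveBLAzer B/G FRET substrate addition.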
# [20] = target: D(2) dopamine receptor (Homo sapiens) (UniProt P14416); assay: Dopamine D2 receptor (DRD2) small molecule agonists, cell-based qHTS assay (AID 1963594); further: nearly all actives have a fitted effect of over 35% in size
# Procedure, shortened: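 cAMP accumulation in DRD2-HEK293 cells measured by HTRF after 1 h detection; compounds added 10 min before NKH477 (200nM […]) forskolin-analogue stimulation, 30 min at room temperature, with Ro20-1724 present at 0.1 mM final.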
# Sequence of 5-hydroxytryptamine receptor 2A (Homo sapiens) (P28223 whole entry, looked up): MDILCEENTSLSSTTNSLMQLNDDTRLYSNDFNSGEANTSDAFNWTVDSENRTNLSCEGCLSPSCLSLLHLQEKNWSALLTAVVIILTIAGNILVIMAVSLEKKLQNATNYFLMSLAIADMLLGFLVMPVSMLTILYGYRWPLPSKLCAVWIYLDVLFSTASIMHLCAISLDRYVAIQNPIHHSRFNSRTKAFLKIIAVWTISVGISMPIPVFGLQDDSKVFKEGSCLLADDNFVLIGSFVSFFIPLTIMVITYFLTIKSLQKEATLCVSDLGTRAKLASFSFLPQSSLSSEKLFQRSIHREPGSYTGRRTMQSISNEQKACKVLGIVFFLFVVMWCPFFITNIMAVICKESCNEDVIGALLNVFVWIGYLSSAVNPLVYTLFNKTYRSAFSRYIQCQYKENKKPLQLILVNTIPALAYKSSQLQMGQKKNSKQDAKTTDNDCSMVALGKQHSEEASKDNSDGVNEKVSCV
# Sequence of KiSS-1 receptor (Homo sapiens) (Q969F8 whole entry, looked up): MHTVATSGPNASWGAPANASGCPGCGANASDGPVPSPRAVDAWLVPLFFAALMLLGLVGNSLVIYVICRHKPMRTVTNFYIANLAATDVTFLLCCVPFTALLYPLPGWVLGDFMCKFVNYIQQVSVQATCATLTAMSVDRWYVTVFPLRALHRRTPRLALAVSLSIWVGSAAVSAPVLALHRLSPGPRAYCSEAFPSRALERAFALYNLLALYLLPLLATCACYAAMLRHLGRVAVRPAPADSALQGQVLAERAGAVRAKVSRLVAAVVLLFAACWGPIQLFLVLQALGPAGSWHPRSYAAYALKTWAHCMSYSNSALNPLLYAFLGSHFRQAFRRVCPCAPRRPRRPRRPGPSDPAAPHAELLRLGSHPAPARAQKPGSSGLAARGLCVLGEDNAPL
# Sequence of Muscarinic acetylcholine receptor M1 (Homo sapiens) (P11229 whole entry, looked up): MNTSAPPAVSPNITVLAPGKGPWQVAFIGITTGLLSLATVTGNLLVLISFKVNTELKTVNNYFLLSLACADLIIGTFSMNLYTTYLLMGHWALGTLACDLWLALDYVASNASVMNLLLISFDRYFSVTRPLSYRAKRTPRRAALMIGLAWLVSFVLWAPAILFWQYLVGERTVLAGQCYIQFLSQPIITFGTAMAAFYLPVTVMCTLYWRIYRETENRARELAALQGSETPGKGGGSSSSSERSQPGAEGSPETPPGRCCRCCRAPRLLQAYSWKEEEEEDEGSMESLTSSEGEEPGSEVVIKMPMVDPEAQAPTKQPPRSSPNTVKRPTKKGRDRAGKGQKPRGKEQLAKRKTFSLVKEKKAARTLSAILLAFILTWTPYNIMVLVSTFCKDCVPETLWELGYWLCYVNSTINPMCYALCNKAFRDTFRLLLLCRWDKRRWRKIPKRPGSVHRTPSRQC
# Sequence of D(2) dopamine receptor (Homo sapiens) (P14416 whole entry, looked up): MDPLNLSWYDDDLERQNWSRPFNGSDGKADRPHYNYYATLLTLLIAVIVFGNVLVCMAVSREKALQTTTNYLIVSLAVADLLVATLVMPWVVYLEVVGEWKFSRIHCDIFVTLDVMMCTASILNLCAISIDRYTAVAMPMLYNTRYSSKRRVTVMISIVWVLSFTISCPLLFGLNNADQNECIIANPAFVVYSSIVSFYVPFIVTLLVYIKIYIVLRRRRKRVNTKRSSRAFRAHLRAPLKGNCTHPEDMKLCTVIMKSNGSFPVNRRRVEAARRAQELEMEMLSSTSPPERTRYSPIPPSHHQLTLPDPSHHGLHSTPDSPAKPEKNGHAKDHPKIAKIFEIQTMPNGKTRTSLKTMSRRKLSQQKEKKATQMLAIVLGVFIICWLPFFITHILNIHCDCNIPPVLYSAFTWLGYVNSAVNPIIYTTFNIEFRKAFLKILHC
# Sequence of Beta-2 adrenergic receptor (Homo sapiens) (P07550 whole entry, looked up): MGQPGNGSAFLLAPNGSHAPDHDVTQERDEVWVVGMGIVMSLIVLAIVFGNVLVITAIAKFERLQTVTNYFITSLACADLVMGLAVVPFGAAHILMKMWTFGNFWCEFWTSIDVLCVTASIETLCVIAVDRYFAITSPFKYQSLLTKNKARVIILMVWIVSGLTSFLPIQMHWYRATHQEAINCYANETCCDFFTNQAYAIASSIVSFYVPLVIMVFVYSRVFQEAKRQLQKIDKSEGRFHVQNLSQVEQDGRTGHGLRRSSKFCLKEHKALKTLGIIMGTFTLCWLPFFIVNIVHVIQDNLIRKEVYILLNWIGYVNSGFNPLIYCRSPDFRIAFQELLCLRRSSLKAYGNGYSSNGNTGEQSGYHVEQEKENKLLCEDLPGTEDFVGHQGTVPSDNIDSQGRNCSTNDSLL
# Sequence of Gonadotropin-releasing hormone receptor (Homo sapiens) (P30968 whole entry, looked up): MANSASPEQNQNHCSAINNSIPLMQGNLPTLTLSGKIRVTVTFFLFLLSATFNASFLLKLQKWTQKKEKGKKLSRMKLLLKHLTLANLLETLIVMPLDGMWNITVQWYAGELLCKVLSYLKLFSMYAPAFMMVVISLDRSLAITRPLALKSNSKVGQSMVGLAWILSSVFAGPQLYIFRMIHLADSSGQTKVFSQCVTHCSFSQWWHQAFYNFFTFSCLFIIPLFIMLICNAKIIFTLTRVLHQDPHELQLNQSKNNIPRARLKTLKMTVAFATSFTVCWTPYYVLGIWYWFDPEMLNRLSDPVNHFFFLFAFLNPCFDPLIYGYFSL
smiles,measurement,setting,value
CC(C)(O)c1coc(S(=O)(=O)NC(=O)Nc2c3c(cc4c2CCC4)CCC3)c1,Potency,[1],inactive
same,Potency,[2],61.1 µM (active)
same,Potency,[3],inactive
same,outcome,[4],inactive
same,outcome,[5],inactive
same,Potency,[6],inactive
same,Potency,[7],inactive
same,Potency,[8],inactive
same,Potency,[9],inactive
same,Potency,[10],inactive
same,Potency,[11],inactive
same,Potency,[12],inactive
same,Potency,[13],inactive
same,Potency,[14],inactive
same,Potency,[15],inactive
same,Potency,[16],inactive
same,Potency,[17],inactive
same,Potency,[18],inactive
CC(C)(C)c1nnc(NS(=O)(=O)c2ccccc2)s1,Potency,[1],inactive
same,Potency,[2],inactive
same,Potency,[3],inactive
same,outcome,[4],inactive
same,outcome,[5],inactive
same,Potency,[6],inactive
same,Potency,[7],inactive
same,Potency,[8],inactive
same,Potency,[9],inactive
same,Potency,[10],inactive
same,Potency,[11],inactive
same,Potency,[12],inactive
same,Potency,[13],inactive
same,Potency,[14],inactive
same,Potency,[19],inactive
same,Potency,[15],inactive
same,Potency,[16],inactive
same,Potency,[18],inactive
O=c1[nH]c(=O)c2[nH]c(=O)[nH]c2[nH]1,"activity change, negative = cytotoxicity",[1],13.3% [at 8.39 µM]
same,"activity, positive = activation",[2],2.42% [at 8.39 µM]
same,activity change,[3],"-0.425% [at 5.22 µM, stronger effect = higher value]"
same,activation,[4],-0.365% [at 6.97 µM]
same,activation,[5],1.57% [at 5.23 µM]
same,activation,[6],-6.75% [at 5.99 µM]
same,activation,[7],1.18% [at 5.99 µM]
same,"activity change, negative = cytotoxicity",[8],-5.03% [at 5.99 µM]
same,"activity change, negative = cytotoxicity",[9],-22.6% [at 5.99 µM]
same,"activity change, negative = cytotoxicity",[10],-12.2% [at 5.99 µM]
same,activation,[11],1.49% [at 5.99 µM]
same,activation,[12],-9.75% [at 7.02 µM]
same,"activity, negative = inhibition",[13],3.65% [at 5.58 µM]
same,activation,[14],-0.246% [at 6.97 µM]
same,activation,[19],1.51% [at 8.39 µM]
same,"activity change, negative = inhibition",[15],-5.1% [at 8.39 µM]
same,"activity change, negative = inhibition",[16],-4.56% [at 8.39 µM]
same,activation,[17],11.5% [at 8.39 µM]
same,activation,[20],0.309% [at 8.39 µM]
same,"activity change, negative = inhibition",[18],-2.53% [at 8.38 µM]
O=C(Oc1ccccc1)c1ccccc1C(=O)Oc1ccccc1,Potency,[1],inactive
same,Potency,[2],inactive
same,Potency,[3],inactive
same,outcome,[4],inactive
same,outcome,[5],inactive
same,Potency,[6],inactive
same,Potency,[7],inactive
same,Potency,[8],inactive
same,Potency,[9],inactive
same,Potency,[10],inactive
same,Potency,[11],inactive
same,Potency,[12],inactive
same,Potency,[13],inactive
same,Potency,[14],inactive
same,Potency,[19],inactive
same,Potency,[15],inactive
same,Potency,[17],inactive
same,Potency,[20],inactive
same,Potency,[18],inactive
NS(=O)(=O)Cc1noc2ccccc12,Potency,[1],inactive
same,Potency,[2],inactive
same,Potency,[3],inactive
same,outcome,[4],inactive
same,outcome,[5],inactive
same,Potency,[6],inactive
same,Potency,[7],inactive
same,Potency,[8],inactive
same,Potency,[9],inactive
same,Potency,[10],inactive
same,Potency,[11],inactive
same,Potency,[12],inactive
same,Potency,[13],inactive
same,Potency,[14],inactive
same,Potency,[19],inactive
same,Potency,[15],inactive
same,Potency,[16],inactive
same,Potency,[17],inactive
same,Potency,[18],inactive
CCN1CCCC1CNC(=O)c1cc(S(=O)(=O)CC)c(N)cc1OC (stereo not given),Potency,[1],inactive
same,Potency,[2],inactive
same,Potency,[3],inactive
same,outcome,[4],inactive
same,outcome,[5],inactive
same,Potency,[6],inactive
same,Potency,[7],inactive
same,Potency,[8],inactive
same,Potency,[9],inactive
same,Potency,[10],inactive
same,Potency,[11],inactive
same,Potency,[12],inactive
same,Potency,[13],inactive
same,Potency,[14],inactive
same,Potency,[19],inactive
same,Potency,[16],inactive
same,Potency,[17],inactive
CC(=O)Nc1ccc(C)c(Cl)c1,Potency,[1],inactive
same,Potency,[2],inactive
same,Potency,[3],inactive
same,outcome,[4],inactive
same,outcome,[5],inactive
same,Potency,[6],inactive
same,Potency,[7],inactive
same,Potency,[8],inactive
same,Potency,[9],inactive
same,Potency,[10],inactive
same,Potency,[11],inactive
same,Potency,[12],inactive
same,Potency,[13],inactive
same,Potency,[14],inactive
same,Potency,[19],inactive
same,Potency,[15],inactive
same,Potency,[16],inactive
same,Potency,[20],inactive
same,Potency,[18],inactive
